Only some compounds are listed: those with a hit (about 3% of all), similar ones and a draw of the others.
esBAF inh – blocks esBAF chromatin remodeling in mouse ES cells; reporter increase, % at 12.5 µM; Bmi1-luciferase knock-in reporter, 24 h; 100% = twice the neutral-well signal; hit rate 2% among 350,000; in the data active means activation above about 40%; inconclusive means no clear call, values can overlap the other calls;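 further: 0% = median of the plate's neutral control wells and 100% = double that signal; a rise in the Bmi1 reporter signal indicates esBAF inhibition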
MITF TRPM1 HTS – increases MITF-driven TRPM1 promoter luciferase signal; SK-MEL-5 TRPM1-promoter luciferase, 24 h; % of positive control, neutral wells = 0; activation, % at 12.5 µM; hit rate 0.75% among 300,000; AID 588334;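 active means mean activation of at least 80% with every replicate also reaching 80%; inconclusive means mean reaches 80% but some replicate falls short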;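 further: 0% = neutral control wells and 100% = parthenolide positive control wells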
Wnt act – activators of Wnt/beta-catenin signaling. Wnt/beta-catenin reporter cell assay, activator, plate reader. activation, % at 9.35 µM. hit rate 1.2% among 300,000. AID 743398; in the data active means activation above about 30%, passing the limit was not always enough; inconclusive means no clear call, values can overlap the other calls;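 further: 0% = neutral control wells and 100% = positive control wells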
Statin myotox sup – suppressors of simvastatin-induced myotoxicity in C2C12 myotubes | ATP luminescence, 48 h; scaled: DMSO 0, geranylgeraniol control 100 | hit rate 0.78% among 330,000 | rescue of ATP level, % at 7.49 µM;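 active means mean ATP rescue above about 67%, or every replicate alone reaching that limit, limit read from the data, passing the limit was not always enough; inconclusive means no clear call, values can overlap the other calls; inactive means mean under the limit and some replicate under it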;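 further: myotubes were challenged with 10 µM simvastatin during compound exposure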
The depositor's hits bear a star; ? = inconclusive; / = not tested or not shown.

SMILES	esBAF inh	MITF TRPM1 HTS	Wnt act	Statin myotox sup
O=C(COc1cc(Cl)c(Cl)cc1Cl)Nc1cccc(O)c1	/	139*	45*	/
COC(=O)c1ccc(CNC(=O)CSC2=NCCS2)cc1	/	10	/	/
Brc1ccc(/C=N/Nc2ccccc2)cc1	/	84*	11	/
O=C(Cc1cccs1)Nc1nnc(Cc2ccccc2)s1	-6	26	-5	121*
C[C@@H]1CN([C@H](C)CO)C(=O)c2cccc(NS(=O)(=O)c3ccc(F)cc3)c2O[C@@H]1CN(C)Cc1ccc(-c2ccccc2)cc1	-2	/	/	24
C=CCNC(=S)Nc1ccc2nc(C)c(C)nc2c1	?	/	/	-9
O=C(O)c1ccc(-n2c(-c3cc(-c4ccco4)[nH]n3)n[nH]c2=S)cc1	-4	0	/	8
CCCC#Cc1cnc2c(c1)C(=O)N([C@@H](C)CO)C[C@@H](C)[C@H](CN(C)C(=O)C1CCC1)O2	4	/	/	-2
C[C@@H]1CN([C@H](C)CO)C(=O)c2cc(NC(=O)Nc3ccccc3)ccc2O[C@@H](C)CCCCO[C@@H]1CN(C)Cc1ccc(Cl)c(Cl)c1	-3	/	/	117*
O=C(Nc1ccc2c(c1)oc1ccccc12)c1cccnc1	68*	106*	/	-54
Cc1nc(NCc2ccco2)c2c(C)c(C)sc2n1	-5	-55	/	?
Cc1[nH]n(-c2ccccc2)c(=O)c1C(C[N+](=O)[O-])c1ccccc1Cl (stereo unspecified)	8	-8	/	118*
CC1CCCN(c2ccc(C(=O)NCC3CCCO3)cn2)C1 (stereo unspecified)	50*	54	8	-13
COc1ccccc1NC(=O)Nc1ccc2c(c1)CCC2	/	112*	19	/
O=S(=O)(c1cccc2nsnc12)N1CCOCC1	-4	-3	1	114*
Cc1c(C(=O)OC2CCCCC2)[nH]c2c1C(=O)CC(C)(C)C2	37	53	-2	-39
COc1ccc(Cl)cc1NC(=O)c1cc(-c2ccccc2O)n[nH]1	/	1	/	/
C[C@H](CO)N1C[C@H](C)[C@H](CN(C)C(=O)NC2CCCCC2)OCCCC[C@H](C)Oc2ccc(NS(=O)(=O)c3cccs3)cc2C1=O	1	/	/	16
Cc1ccc2nc(-c3cccc(N)c3)[nH]c2c1	/	-14	16	/
C[C@H](CO)N1C[C@H](C)[C@H](CN(C)Cc2ccc3c(c2)OCO3)Oc2ccc(NC(=O)c3ccncc3)cc2C1=O	1	/	/	-21
CCOc1ccc(Nc2nc(-c3cccnc3)cs2)cc1	50*	/	14	-21
CCCc1nc2c3ccccc3ccn2c1Cc1ccccc1	52*	/	33*	-6
C[C@H](CO)N1C[C@H](C)[C@@H](CN(C)Cc2ccc(Oc3ccccc3)cc2)Oc2c(NS(=O)(=O)c3cccs3)cccc2C1=O	-5	/	/	43
COc1cc(/C=N/Nc2ccccn2)ccc1OCC(C)C	?	90*	7	-11
Cc1c(NC(=O)C(C#N)=C2CCCCC2)c(=O)n(-c2ccccc2)n1C	-14	/	0	106*
SMILES	esBAF inh	MITF TRPM1 HTS	Wnt act	Statin myotox sup
CCOC(=O)c1ccc(NC(=O)N2CCCCC2)cc1	38	101*	/	137*
C[C@H]1CN([C@@H](C)CO)C(=O)c2cccc(NS(=O)(=O)c3ccc(Cl)cc3)c2O[C@H]1CN(C)Cc1ccncc1	-1	/	/	5
Cc1ccc(-c2nn(-c3ccccc3)cc2CNCc2ccccc2)cc1	/	5	-3	/
Clc1ccc(Cc2noc(-c3cccs3)n2)cc1	63*	112*	/	1
N#C[C@@H]1[C@@H](c2ccccc2)[C@@H](CO)N1C(=O)c1ccc2c(c1)OCO2	-2	/	/	-5
Cc1cccc2sc(NC(=O)c3ccc(OCC4CCCO4)cc3)nc12 (stereo unspecified)	59*	16	9	-10
CCCNC(=O)C[C@@H]1C[C@H]2c3cc(NC(=O)Nc4ccccc4)ccc3O[C@H]2[C@H](CO)O1	7	/	/	2
CCCC(=O)c1ccc(N2CCC(C)CC2)c(F)c1	/	69	52*	/
Cc1ccc2cc(CCNC(=O)c3cccs3)c(=O)[nH]c2c1C	59*	/	19	9
CN1CCN(S(=O)(=O)c2ccc(Cc3ccc(S(=O)(=O)N4CCN(C)CC4)cc3)cc2)CC1	-42	5	/	82*
CN1C(=O)c2cc(NC(=O)Nc3ccccc3)ccc2OC[C@@H]2O[C@H](CC(=O)NC3CCC3)CC[C@H]21	0	/	/	-10
Cc1ccc(-n2ncc3c(=O)n(CC(N)=O)cnc32)cc1C	11	28	2	5
C[C@H](CO)N1C[C@H](C)[C@@H](CN(C)Cc2ccc(C(F)(F)F)cc2)Oc2ccc(NC(=O)NC3CCCCC3)cc2CC1=O	-3	/	/	55
CC(=O)Nc1cccc(-c2ccnc3c2CC(C)(C(=O)Nc2ccc(Cl)c(C(F)(F)F)c2)O3)c1 (stereo unspecified)	13	/	-3	80*
COc1c(C(=O)Nc2nccs2)ccc2ccccc12	42*	57	37*	3
CCNC(=O)C[C@@H]1CC[C@@H]2[C@H](COC[C@@H](O)CN2C(=O)Nc2ccc3c(c2)OCO3)O1	4	/	/	-10
COc1cccc(/C=N/Nc2ccccc2C(=O)O)c1O	4	26	35*	31
Cc1ccc(NC(=O)c2ccc(OCC3CCCO3)cc2)cc1Cl (stereo unspecified)	78*	/	42*	-9
COc1cccc(C=Nc2ccccc2C(=O)Nc2nccs2)c1OC	-1	/	1	8
O=C(NN=C1CCCC1)c1ccccc1O	75*	/	-1	-1
COc1ccc(CN2[C@H](CO)[C@H]3c4ccccc4NC[C@H]32)cc1	26	/	/	157*
C[C@H]1CN([C@@H](C)CO)C(=O)c2cc(NC(=O)CCN3CCOCC3)ccc2O[C@H]1CN(C)Cc1ccc(C(=O)Nc2ccccc2N)cc1	-12	/	/	41
CC(=O)N(C)C[C@@H]1Oc2cc(-c3ccccc3F)ccc2S(=O)(=O)N([C@@H](C)CO)C[C@@H]1C	5	/	/	9
C[C@@H]1CN([C@@H](C)CO)C(=O)c2cccc(NC(=O)NC3CCCCC3)c2O[C@H]1CN(C)C(=O)Nc1ccc(F)cc1	5	/	/	-19
CC(=O)c1ccc(OCc2cc(C(=O)NC(C)CCn3cccn3)no2)cc1 (stereo unspecified)	71*	78	14	3
SMILES	esBAF inh	MITF TRPM1 HTS	Wnt act	Statin myotox sup
O=C(Nc1nnc(C2CCCCC2)s1)c1cccs1	51*	/	58*	-2
C[C@@H]1CN([C@H](C)CO)S(=O)(=O)c2ccc(-c3ccccc3)cc2O[C@H]1CN(C)C(=O)Cc1ccccc1	-4	/	/	-31
Cc1ccccc1C(=O)O/N=C(\N)c1ccncc1	/	27	40*	/
CNC[C@@H]1OCCCC[C@@H](C)Oc2ccc(NC(=O)CCC(F)(F)F)cc2C(=O)N([C@H](C)CO)C[C@H]1C	0	/	/	1
O=C(Nc1ccccc1C(F)(F)F)c1cc(-c2cccc(O)c2)on1	31	68	/	6
O=C1N/C(=N/O)S/C1=C/c1cccc([N+](=O)[O-])c1	7	6	52*	-5
Cc1ccc(OCC(=O)Nc2ccc(F)cc2)c([N+](=O)[O-])n1	/	104*	12	/
CCOc1ccc(CN(C(=O)c2cc3ccccc3oc2=O)C2CCS(=O)(=O)C2)cc1 (stereo unspecified)	76*	46	3	-8
Cc1ccc(N2C(=O)[C@@H]3Cc4ccccc4CN3C2=O)cc1	55*	42	14	-9
CCOC(=O)c1cnc2cc(-c3ccc(Br)cc3)nn2c1C	31	/	6	-3
